The structures appear in SMILES notation. Inconclusive results are not listed. Calls of active or inactive are those of the source. How the source made its calls: active means hit-call score of the fitted dose curve at least 0.9, where 1 is the maximum; inconclusive means response in the unintended direction; inactive means score below 0.9.

Sequence of Glyceraldehyde-3-phosphate dehydrogenase (Homo sapiens) (P04406 whole entry, looked up): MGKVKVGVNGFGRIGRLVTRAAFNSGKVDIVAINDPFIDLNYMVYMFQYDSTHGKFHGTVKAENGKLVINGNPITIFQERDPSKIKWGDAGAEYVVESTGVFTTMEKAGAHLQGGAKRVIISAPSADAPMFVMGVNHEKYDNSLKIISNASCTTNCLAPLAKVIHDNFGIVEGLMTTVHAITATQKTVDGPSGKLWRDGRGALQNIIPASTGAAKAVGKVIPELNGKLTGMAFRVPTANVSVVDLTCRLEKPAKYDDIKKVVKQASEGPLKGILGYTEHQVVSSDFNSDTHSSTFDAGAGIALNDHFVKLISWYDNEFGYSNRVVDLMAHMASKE

Read-out in the assay: Glyceraldehyde-3-phosphate dehydrogenase (Homo sapiens) (UniProt P04406)
Briefly: CLD_GAPDH_48hr: CellzDirect (CLD) Gene Expression Assay for Baseline Control (Glyceraldehyde 3-phosphate dehydrogenase) at 48 hours (AID 2283706).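 Further: active means higher GAPDH mRNA than DMSO vehicle.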 The protocol:
CLD_48hr is a cell-based, multiplexed-readout assay that uses hepatocyte, a human liver primary cell, with measurements taken at 48 hours after chemical dosing in a 96-well plate.CLD_GAPDH_48hr is one of 16 assay component(s) measured or calculated from the CLD_48hr assay. It is designed to make measurements of mRNA induction, a form of inducible reporter, as detected with chemiluminescence signals by Quantitative Nuclease Protection Assay (qNPA) technology.Data from the assay component CLD_GAPDH_48hr was analyzed at the endpoint, CLD_GAPDH_48hr, in the positive analysis fitting direction relative to DMSO as the negative control and baseline of activity. Using a type of inducible reporter, gain-of-signal activity can be used to understand changes in the reporter gene as they relate to the gene GAPDH. Furthermore, this assay endpoint can be referred to as a secondary readout, because this assay has produced multiple assay endpoints where this one serves a background control function. To generalize the intended target to other relatable targets, this assay endpoint is annotated to the background measurement intended target family, where subfamily is baseline control.
Human hepatocyte cultures were treated daily for two consecutive days with fresh dosing solutions containing appropriate concentrations of the 320 ToxCast chemicals (chemical identities were blinded to CellzDirect and other ToxCast collaborators), vehicle control (0.2% DMSO), and positive control inducers as summarized in Table 1. Due to the large number of treatment groups and chemicals examined, the ToxCast chemicals were divided into two groups (spanning two independent cultures of hepatocytes from separate donor preparations (Hu778: ToxCast plates 1 and 2; Hu776: ToxCast plates 3 and 4). Each preparation of human hepatocyte cultures was treated with respective vehicle control, medium only control, set of six positive controls/reference chemicals for the five hepatic receptor pathways, and a subset of eight of the ToxCast chemicals (indoxacarb, pyrithiobac-sodium, norflurazon, cyhalofop-butyl, methomyl, thiram, acetochlor, and propiconazole). These replicate data, coupled with internal replicates designed within the blinded ToxCast chemical library, provided additional data to evaluate interindividual differences between hepatocyte preparations and their potential impact on chemical profiles.Cell morphology and integrity were evaluated using phase-contrast microscopy as an indicator of hepatocyte cell health (Tyson & Green, 1987). Cultures for each treatment group (i.e., media, vehicle [0.2% DMSO], positive control inducers [multiple concentrations], and the ToxCast chemicals [multiple concentrations]) were observed and cell morphology was assessed relative to vehicle control cultures at each harvest time point (0, 6, 24, or 48 h). […] Images were evaluated at the conclusion of the study to assess changes in cell integrity and account for the effects of chemical exposure on uncharacteristic changes in concentration-dependent gene expression profiles. The results from these determinations of apparent cytotoxicity were annotated (yes/no) alongside the corresponding qNPA data for reference.At the conclusion of each treatment period, hepatocyte cultures (96-well) were washed with 1 volume of HBSS, lysed by addition of 25 ul ArrayPlate lysis buffer (HTG, Tucson, AZ), and 70 ul/well of Denaturation Oil, denatured by incubation at 95C for 10 min, and frozen at approximately -70C until analysis by nuclease protection assay (qNPA) (Roberts et al., 2007). For qNPA analysis, cell lysates were thawed at 50C for approximately 30 min, qNPA probes were added, and samples were incubated at 95C for 10 min to begin the detection process by denaturing the target RNA, dissociating the duplexes and secondary structure hybridization. At the conclusion of the hybridization period, S1 nuclease reagent was added to each sample to digest all nonprotected nucleotides at 50C for 60-90 min. […]
As for `CCCN(CC)CC1COC2(CCC(C(C)(C)C)CC2)O1` (stereo unspecified), the call was inactive.
Then `Cc1nc(N(C)C)nc(OC(=O)N(C)C)c1C`, with “inactive”; and `CN=C=S`, with “inactive”; and `CCOP(=O)(OCC)Oc1nc(Cl)c(Cl)cc1Cl`, with “inactive”.
Then `O=C(O)c1c(Cl)ccc2cc(Cl)cnc12`, with “inactive”.
Then `CC1(C)CON(Cc2ccccc2Cl)C1=O`, with “inactive”; and `COCc1cnc(C2=NC(C)(C(C)C)C(=O)N2)c(C(=O)O)c1` (stereo unspecified), with “inactive”; and `Nc1cnn(-c2ccccc2)c(=O)c1Cl`, with “inactive”.
`Clc1cccc(C(Cl)(Cl)Cl)n1`: the call was inactive.
Then `COCC(C)N(C(=O)CCl)c1c(C)csc1C` (stereo unspecified), with “inactive”.
In the case of `COP(=O)(OC)O/C(C)=C/C(=O)N(C)C`, the compound was classed as inactive.
For the compound `Clc1nc(Cl)nc(Nc2ccccc2Cl)n1`, the call was inactive.
Regarding `CC(C)C1(C)N=C(c2ncccc2C(=O)O)NC1=O` (stereo unspecified), the compound was classed as inactive.
Then `CCOc1nc(C(Cl)(Cl)Cl)ns1`, with “inactive”; and `CS(=O)(=O)c1cc(C(F)(F)F)ccc1C(=O)c1cnoc1C1CC1`, with “inactive”.
For the compound `Cc1ccc(N=CN(C)C=Nc2ccc(C)cc2C)c(C)c1`, the compound was called inactive.
Then `C=C(C)CN(CC)c1c([N+](=O)[O-])cc(C(F)(F)F)cc1[N+](=O)[O-]`, with “inactive”; and `C=CCOC(=O)C(C)(C)OC(=O)c1cc(-n2c(=O)cc(C(F)(F)F)n(C)c2=O)ccc1Cl`, with “inactive”; and `CC(C)=CC1C(C(=O)OCc2coc(Cc3ccccc3)c2)C1(C)C` (stereo unspecified), with “inactive”.
Then `COc1cc(Cl)c(OC)cc1Cl`, with “inactive”.
Then `CC(C)N1C(=O)c2ccccc2NS1(=O)=O`, with “inactive”; and `CNC(=O)N(C)c1nnc(C(C)(C)C)s1`, with “inactive”.
As to `CCCC(=NOCC)C1=C(O)CC(CC(C)SCC)CC1=O` (stereo unspecified), the call was inactive.
Regarding `COC(=O)NS(=O)(=O)c1ccc(N)cc1`, the outcome was inactive.
Then `Cc1cnc(C2=NC(C)(C(C)C)C(=O)N2)c(C(=O)O)c1` (stereo unspecified), with “inactive”.
Then `CS(=O)(=O)c1ccc(C(=O)C2C(=O)CCCC2=O)c([N+](=O)[O-])c1`, with “inactive”.
